# From PubChem BioAssay AID743263 (The Scripps Research Institute Molecular Screening Center, 2014)
# Among all 1,100 compounds or so, about 250 (23%) were called active. The list is a sample of the results. Values without a mark were called inactive. Cut-off read from the data, not from the text of the source: active = inhibition above about 25%; inactive = the rest.
# Biological target: Tyrosyl-DNA phosphodiesterase 2 (Homo sapiens) (UniProt O95551)
# Experiment: human TDP2 enzyme inhibitors, retest, confirmation, biochemical, epi absorbance, recombinant enzyme (AID 743263);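 note: 0% = vehicle with enzyme and 100% = no enzyme buffer only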
# Conditions: recombinant human TDP2, absorbance read-out; at 12.8 µM; hits give high values
# Chain of Tyrosyl-DNA phosphodiesterase 2 (Homo sapiens) (O95551 whole entry, looked up): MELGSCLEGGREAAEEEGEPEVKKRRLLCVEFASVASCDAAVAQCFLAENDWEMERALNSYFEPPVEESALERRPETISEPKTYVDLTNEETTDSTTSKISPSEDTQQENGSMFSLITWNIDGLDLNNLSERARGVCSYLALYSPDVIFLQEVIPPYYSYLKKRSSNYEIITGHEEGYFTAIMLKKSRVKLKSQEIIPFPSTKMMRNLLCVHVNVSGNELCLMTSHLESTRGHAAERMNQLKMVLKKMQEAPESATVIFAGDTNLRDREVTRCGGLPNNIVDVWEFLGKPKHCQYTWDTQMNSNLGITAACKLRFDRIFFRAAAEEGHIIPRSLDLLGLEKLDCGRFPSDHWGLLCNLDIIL
row,SMILES,inhibition
1,COc1ccccc1CN1CCN(C(c2ccccc2)c2ccccc2)CC1,3.64%
2,COc1ccccc1C1C(C#N)=C(N)Oc2c1c(-c1ccccc1)nn2-c1ccccc1 (configuration not stated),-0.56%
3,CC(C)Cn1c(N)c(C(=O)NCc2cccs2)c2nc3ccccc3nc21,10.2%
4,CN(C)c1ccc(N/C=C/C(=O)C(F)(F)F)cc1,-9.4%
5,O=S(=O)(Nc1ccc(O)c2ccccc12)c1ccc(OC(F)(F)F)cc1,15.5%
6,CCCCCCCCc1c(O)nc(-n2[nH]c(C)c(CCO)c2=O)[nH]c1=O,27.3% (active)
7,CC1CCCC(NC(=O)c2cc(-c3ccncc3)nc3ccccc23)C1C (configuration not stated),-1.39%
8,COc1ccc2c(c1)c(=Cc1ccc(N(C)C)cc1)c1cc(-c3ccccc3)[n+](C)n12,9.49%
9,Cn1nc(N)c2ncc(C(Cl)(Cl)Cl)nc21,2.05%
10,CC(=O)c1ccc(S(=O)(=O)N2CCC3(CC2)OCCO3)cc1,-6.04%
11,COc1ccc2c(c1)C(C)=CC(C)(C)N2C(=O)Nc1ccccc1,7.25%
12,CC(=O)N(C1=C(Cl)C(=O)c2ccccc2C1=O)c1ccc(C(=O)O)cc1,59.3% (active)
13,Cc1ccc(C(=O)Nc2c(-c3ccccc3)[nH][nH]c2=O)cc1,12.1%
14,Clc1ccc(C2=CSC3=Nc4cccc5cccc(c45)N23)cc1,55% (active)
15,O=C(NCc1ccccc1Cl)C(=O)NCC1CCCN1S(=O)(=O)c1cccs1 (configuration not stated),-5.35%
16,CCc1ccccc1NC(=S)Nc1cc(OC)c(NC(=O)C(C)C)cc1OC,2.01%

row,SMILES,inhibition
1,NC1=CC(=O)C(=O)c2cccnc21,65.8% (active)
2,O=Cc1cn(-c2ccccc2)nc1-c1ccccn1,2.54%
3,COCCn1nnnc1C(c1cc2ccc(OC)cc2[nH]c1=O)N1CCc2ccccc2C1 (configuration not stated),-0.83%
4,CC1=NN(c2ccc(Cl)c(C(=O)O)c2)C(=O)/C1=C/c1ccc(-c2ccccc2[N+](=O)[O-])o1,-34.7%
5,Cc1ccccc1Cn1c2ccccc2c2cnn(CC(=O)NCc3ccco3)c(=O)c21,-10.2%
6,CCOC(=O)c1c(C)[nH]c2c1-c1ccccc1C(=O)C2=O,84.2% (active)
7,Cc1ccc(OCCCCc2c(C)n[nH]c2C)cc1,2.05%
8,CCCCNC(=O)CCn1nc(-c2ccc(Cl)cc2)ccc1=O,-5.6%
9,O=C(NC1CCCCC1)N1CCc2[nH]c3ccccc3c2C1,7.01%
10,COc1cc(NC(=O)COC(=O)c2ccc([N+](=O)[O-])s2)cc(OC)c1OC,35.1% (active)
11,C=CCn1c(N)c(C(=O)OCC(C)C)c2nc3ccccc3nc21,9.13%
12,CCOc1ccc(C(c2c(C)[nH][nH]c2=O)c2c(C)[nH][nH]c2=O)cc1OCC,10.8%
13,Oc1ccc(N=Cc2c(O)ccc3ccccc23)cc1,52.7% (active)
14,Cc1[nH][nH]c(=O)c1C(c1ccc(-c2ccc(Cl)cc2)o1)c1c(C)[nH][nH]c1=O,20.6%
15,COCCNC(=O)c1ccc(S(=O)(=O)c2ccc(Cl)cc2)c(NC(C)=O)c1,9.19%
16,CCN1C(=O)c2cccc3c(N)ccc1c23,8.24%
